Hits are enriched below; roughly 1.2% of the tested compounds scored in any of these assays.
aGal spleen mod – qHTS Assay for Inhibitors and Activators of Human alpha-Galactosidase From Spleen Homogenate | actives 0.008% (n = 240,000) | Potency, µM (titrated, usually from 80 µM), for inactives: top-dose activity change, negative = inhibition, most hits filed as inhibitors | human spleen homogenate, 4MU-alpha-Gal fluorescence, 40 min | AID 2107, 2009;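 further: potency means the concentration at half of the fitted maximal effect; 0% = enzyme with vehicle and -100% = no enzyme basal signal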
Target sequence (P06280 32-429 limits assumed): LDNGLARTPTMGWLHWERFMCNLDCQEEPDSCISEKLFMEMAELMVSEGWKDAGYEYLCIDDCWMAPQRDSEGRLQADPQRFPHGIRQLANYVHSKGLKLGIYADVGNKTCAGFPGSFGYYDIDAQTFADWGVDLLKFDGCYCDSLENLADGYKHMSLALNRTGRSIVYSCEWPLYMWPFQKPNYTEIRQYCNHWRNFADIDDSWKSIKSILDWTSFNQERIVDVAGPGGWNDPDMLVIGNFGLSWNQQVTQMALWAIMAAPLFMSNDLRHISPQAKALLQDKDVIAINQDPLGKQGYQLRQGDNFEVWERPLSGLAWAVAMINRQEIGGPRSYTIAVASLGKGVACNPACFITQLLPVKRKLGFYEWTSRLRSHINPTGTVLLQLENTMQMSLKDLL
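Human spleen homogenate (1 ug) as enzyme source, 4-methylumbelliferyl-alpha-D-galactopyranoside 1 mM final, citrate/phosphate pH 5.0 with 0.01% Tween-20. Compounds 40 min at 37C, NaOH/glycine stop; fluorescence Ex 365/Em 440, Hill-fit AC50.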
ERK EGF inh – qHTS Assay for Inhibitors of the ERK Signaling Pathway using a Homogeneous Screening Assay; Stimulation with EGF. Potency, µM (doses to about 11.5 µM), without a hit: at the top dose activity change, negative = inhibition, hits mostly inhibitors. actives 0.41% (n = 130,000). HEK293-V1b, EGF-stimulated phospho-ERK AlphaScreen. AID 1454, 2008;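 further: potency means the concentration at half of the fitted maximal effect; plate controls were stimulated vehicle wells for no effect and unstimulated vehicle basal for full effect; nearly all actives have a fitted effect of over 55% in size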
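V1b-HEK293, 1% FBS o/n; cpd 30 min 37C; EGF 25 nM final, 5 min; lyse 10 min; AlphaScreen beads 5 h RT. Normalized DMSO basal vs EGF max; Hill AC50.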
HTT cytoprotect – qHTS Multiplex Assay to Identify Dual Action Probes in a Cell Model of Huntington: Cytoprotection (ATP); PC12 HTT-Q103 induced, cytoprotection, ATP luminescence, 40 h; Potency, µM (doses to about 56.4 µM), for inactives: cytoprotection (ATP increase), usual class: activators; actives 0.14% (n = 230,000); further: potency means the concentration at half of the fitted maximal effect; % of control where 0% means no effect; nearly all actives have a fitted effect of over 45% in size
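PC12 cells stably carrying ecdysone-inducible Htt exon 1 (Q103)–GFP were induced with 100 nM tebufenozide (final) alongside library compounds in a dose series. Cytoprotection was scored as retained ATP by ATPlite luminescence.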
HttQ103 aggreg – qHTS Multiplex Assay to Identify Dual Action Probes in a Cell Model of Huntington: Aggregate Formation (GFP). AID 1688, 2009. PC12 HttQ103-GFP aggregates, Acumen cytometry, 40 h. Potency, µM (titrated, usually from 46.1 µM), for inactives: at the top dose activity change, negative = inhibition, usual class: inhibitors. actives 1.1% (n = 220,000); further: potency means the concentration at half of the fitted maximal effect; on the % scale 0 is the no-effect control and ±100 the full control effect; nearly all actives have a fitted effect of over 60% in size
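Quantitative HTS on tebufenozide-induced (100 nM) PC12 cells stably expressing polyQ103 Huntingtin exon 1–GFP. Reduction of bright GFP aggregates, detected by laser scanning cytometry after lysis, identified actives across the titration.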
GLA inh pH 4.5 – qHTS Assay for Inhibitors of Human alpha-Galactosidase at pH 4.5; Alpha-galactosidase A (Homo sapiens), P06280; purified enzyme, 4-MU-alpha-Gal fluorescence, pH 4.5; activity change, negative = inhibition, % at 105 µM; 230,000 tested, under 10 active;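 further: 0% = full activity with enzyme and -100% = basal without enzyme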
The depositor's hits bear a star; [ ] = dose if it differs, or a comment. The call rests on the fitted dose curve; in most records, active means well fitted curve in the direction sought with a large enough effect; inconclusive means small, poorly fitted or top-dose-only effect, or another doubt; inactive means no such curve, though single readings can be large; an effect the other way counts as inactive or inconclusive.

Screening COc1ccc(CCNc2nc3ccccc3n3nnnc23)cc1OC returned aGal spleen mod -3%, HTT cytoprotect 14%, HttQ103 aggreg 10% and GLA inh pH 4.5 -2.
`COc1cccc([C@@H]2Oc3ccc(OC)cc3C[C@H]2OC(=O)NS(=O)(=O)c2ccc(F)cc2)c1` gave aGal spleen mod 9%, ERK EGF inh 10%, HTT cytoprotect -23% and GLA inh pH 4.5 -12.
Screening Cc1c(C(=O)NCc2ccc3c(c2)OCO3)oc2ccc(S(=O)(=O)N3CCC(C)CC3)cc12 returned aGal spleen mod -2%, ERK EGF inh -10%, HTT cytoprotect 5%[10 µM], HttQ103 aggreg -16% and GLA inh pH 4.5 -11.
`O=C1/C(=C/c2ccncc2)CCc2ccccc21` gave aGal spleen mod 0%, ERK EGF inh inconclusive, HTT cytoprotect 10%[10 µM], HttQ103 aggreg -1%[9.22 µM] and GLA inh pH 4.5 6.
Screening O=S1(=O)NCC23CCC(CC21)O3 (centres undefined) returned aGal spleen mod 5%.
CCOC(=O)c1ccccc1O was read as HTT cytoprotect 17% and HttQ103 aggreg 10%.
Screening O=C(NC(=S)NNC(=O)c1cccs1)c1ccco1 returned aGal spleen mod -16%, HTT cytoprotect -77%, HttQ103 aggreg 11µM* and GLA inh pH 4.5 -6.
O=[N+]([O-])c1ccc(CSc2ncnc3c2ncn3C2OC(CO)C(O)C2O)cc1 (centres undefined) was read as aGal spleen mod 4% and HTT cytoprotect -45%.
`Cc1ccc(C)c(S(=O)(=O)Nc2ccccc2C(=O)Nc2cc(C)on2)c1` gave aGal spleen mod 13%, HTT cytoprotect -65%, HttQ103 aggreg 10µM* and GLA inh pH 4.5 0.
O=Cc1ccccc1C=O was read as HTT cytoprotect -167% and HttQ103 aggreg 18%.
Cc1ccc(C#CC[N+]2(CC#Cc3ccc(C)cc3)CCCCC2)cc1 was read as aGal spleen mod -12%, ERK EGF inh -1%, HTT cytoprotect -17%[10 µM], HttQ103 aggreg 11µM* and GLA inh pH 4.5 -12.
Oc1c(I)cc(Cl)c2cccnc12 was read as aGal spleen mod 3%, ERK EGF inh 3%, HTT cytoprotect -235%, HttQ103 aggreg 10µM* and GLA inh pH 4.5 5.
Cn1c(N)c(C(=O)c2ccc(Cl)cc2)c(=O)n(C)c1=O was read as aGal spleen mod 3%, HTT cytoprotect -1%[10 µM], HttQ103 aggreg 2.5µM* and GLA inh pH 4.5 4.
Screening O=c1nc(N/N=C/c2ccccn2)cn[nH]1 returned aGal spleen mod -5%, ERK EGF inh 0%, HTT cytoprotect -152%, HttQ103 aggreg 8.9µM* and GLA inh pH 4.5 -3.
`Cc1ccc(OCCCCn2cnc3ccccc32)c(C)c1` gave aGal spleen mod -9%, HTT cytoprotect -153%, HttQ103 aggreg 3.2µM* and GLA inh pH 4.5 5.
Screening O=C1CC(N2CCN(Cc3ccccc3)CC2)C(=O)N1 (centres undefined) returned aGal spleen mod 2%, ERK EGF inh -15%, HTT cytoprotect -10%, HttQ103 aggreg -6% and GLA inh pH 4.5 4.
For O=C(c1ccc(CSc2nc3ccncc3[nH]2)cc1)N1CCN(c2cccc(Cl)c2)CC1 the results were aGal spleen mod 5%, ERK EGF inh 18µM*, HttQ103 aggreg inconclusive and GLA inh pH 4.5 -15.
`O=C1c2cccc3c([N+](=O)[O-])ccc(c23)C(=O)N1Cc1cccnc1` gave aGal spleen mod 3%, ERK EGF inh inconclusive, HTT cytoprotect -37%, HttQ103 aggreg 35µM* and GLA inh pH 4.5 7.
C=C1C[C@@]23C[C@]1(O)CC[C@@H]2[C@]12C=C[C@@H](O)[C@@](C)(C(=O)O1)[C@@H]2[C@@H]3C(=O)O was read as HTT cytoprotect 10%.
Screening COc1cccc(-c2nc(NC(C)(C)C)c3ccccc3n2)c1O returned aGal spleen mod 3%, HTT cytoprotect -31%, HttQ103 aggreg 35µM* and GLA inh pH 4.5 -25.
`O=C(CCc1nc(-c2ccccc2F)no1)Nc1ccc(Oc2ccccc2)cc1` gave aGal spleen mod -2%, HTT cytoprotect -89%, HttQ103 aggreg 4µM* and GLA inh pH 4.5 -10.
Screening O=c1[nH]c2cc(Cl)c(O)cc2o1 returned aGal spleen mod -6%.
For COc1cccc(CNc2nc3ccccc3n2CCN2CCCCC2)c1OC the results were aGal spleen mod 5%, ERK EGF inh inconclusive, HTT cytoprotect 0%[10 µM], HttQ103 aggreg 13µM* and GLA inh pH 4.5 -13.
CC1CC2C3CCC4=CC(=O)C=C[C@@]4(C)[C@]3(F)C(O)C[C@]2(C)[C@]1(O)C(=O)COP(=O)(O)O (some centres undefined) was read as aGal spleen mod 6%, HTT cytoprotect -75% and GLA inh pH 4.5 9.
COc1ccc2c(c1)c1ncn(Cc3ccco3)c(=O)c1n2C was read as aGal spleen mod inconclusive, HTT cytoprotect -29%, HttQ103 aggreg 10µM* and GLA inh pH 4.5 15.
For COc1ccc(S(=O)(=O)N(C)CC(=O)Nc2ccc(C(N)=O)cc2)cc1OC the results were aGal spleen mod 7%, ERK EGF inh 0%, HTT cytoprotect -8%, HttQ103 aggreg -9% and GLA inh pH 4.5 -9.

High-throughput results deposited in PubChem BioAssay by National Center for Advancing Translational Sciences (NCATS).
